# Assay outcomes as filed in PubChem.
# Most compounds without a hit are left out; they make up all but 12% or so of the library.
# SARS PLpro yeast – qHTS of Yeast-based Assay for SARS-CoV PLP | S. cerevisiae expressing SARS-CoV PLpro, growth rescue | Potency, µM (titrated, usually from 32.9 µM), inactives show top-dose activity, positive = growth rescue, usual class: activators | hit rate 0.19% among 330,000; calls by dose curve; also: 0% is about no effect; nearly all actives have a fitted effect of over 55% in size
# Pf growth 96h – Primary qHTS for delayed death inhibitors of the malarial parasite plastid, 96 hour incubation; Potency, µM (series often up to 28.7 µM), for inactives: at the highest dose activity change, negative = inhibition, actives largely listed as inhibitors; hit rate 6.9% among 320,000; P. falciparum luciferase reporter growth, 96 h; also: % is scaled to controls: 0 for no effect and ±100 for the full control effect
#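 Delayed-death screen, second-generation endpoint: infected erythrocytes, 2% hematocrit, 0.05% parasitemia final; 96 hours at 37 C, 5% CO2; luciferase detection reagent; luminescence decrease equals reduced growth.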
# Pf growth 48h – Primary qHTS for delayed death inhibitors of the malarial parasite plastid, 48 hour incubation; AID 504832, 2011; hit rate 5.9% among 310,000; Potency, µM (series often up to 28.7 µM), inactives show at the top dose activity change, negative = inhibition, actives largely listed as inhibitors; P. falciparum luciferase growth in erythrocytes, 48 h; also: % is scaled to controls: 0 for no effect and ±100 for the full control effect
#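 Cell-based growth assay: transgenic P. falciparum expressing firefly luciferase, cultured in red cells within RPMI 1640 containing 0.5% w/v Albumax, 24 mM bicarbonate and gentamycin. A drop in luciferase activity indicates inhibition.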
# Sm TGR block – qHTS Assay for the Inhibitors of Schistosoma Mansoni Peroxiredoxins. Schistosoma mansoni thioredoxin glutathione reductase (TGR), Q962Y6. purified TGR, DTNB reduction, TNB absorbance 405 nm. Potency, µM (doses to about 114 µM), for the others: top-dose activity change, negative = inhibition, actives largely listed as inhibitors. hit rate 3% among 360,000. AID 485364, 2010; also: % is scaled to controls: 0 for no effect and ±100 for the full control effect; nearly all actives have a fitted effect of over 60% in size
#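 Kinetic colorimetric format: TGR-catalysed, NADPH-driven DTNB reduction monitored via TNB absorbance. Enzyme dispensed at 20 nM; compound exposure 15 min at room temperature before reaction start.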
# Numbers without * were called inactive; ? = inconclusive; . = no result shown; [ ] = another dose, or the depositor's remark. Unless noted, calls follow the shape of the dose curve; as a rule, active = well fitted curve in the direction sought with a large enough effect; inconclusive = small, poorly fitted or top-dose-only effect, or another doubt; inactive = no such curve, though single readings can be large; an effect the other way counts as inactive or inconclusive. Potency is read from the fitted curve at half-maximal effect.
SMILES,SARS PLpro yeast,Pf growth 96h,Pf growth 48h,Sm TGR block
Cn1c(=O)c2c(nc(NCc3ccc4c(c3)OCO4)n2Cc2ccccc2Cl)n(C)c1=O,4%,17%,2%,9%
CSc1nc2nc3c(cc2c(=O)[nH]1)C(O)Oc1ccc(C)cc1-3 (stereo not drawn),-2%,?,1.3µM*,1%
O=C(Cn1cnc([N+](=O)[O-])c1)NCc1ccc(F)cc1,-4%,6.6µM*,1%,6%
Cc1cc(N)c2ccccc2n1,2%,17%,-5%,-2%
CC(=O)OCC(=O)[C@@]1(O)CC[C@H]2[C@@H]3CCC4=CC(=O)CC[C@]4(C)[C@H]3[C@@H](O)C[C@@]21C,2%,-8%,?,11%
O=C(Nc1ccccc1)c1ccc(-c2ccccc2Cl)o1,9%,99%,143%,-2%
C=CCn1c(SCC(=O)Nc2cccc3ccccc23)nnc1-c1cnccn1,0%,?,?,13%
O=C1N(c2ccccc2C(F)(F)F)O[C@]1(c1ccccc1)C1CCCCC1,-2%,1µM*,?,-1%
CCOc1ccccc1NC(=O)c1cnc2n(c1=O)CCS2,1%,?,7%,-1%
Cc1ccc(C2(c3ccccc3)NC(=O)N(CC(=O)N3CC(=O)Nc4ccccc43)C2=O)cc1C (stereo not drawn),2%,3.7µM*,2.3µM*,-8%
Cc1nnc(SCCn2c(N3CCC(Cc4ccccc4)CC3)nc3c2c(=O)[nH]c(=O)n3C)s1,1%,9.3µM*,?,3%
CC1CCN(C(=O)COC(=O)/C=C/c2ccc(Br)o2)CC1,5%,87%,8%,8.9µM*
CNC(=S)N1C2CCC1CC(NC(=O)NC13CC4CC(CC(C4)C1)C3)C2 (stereo not drawn),?,?,12µM*,-8%
Cc1c(Cl)cccc1NC(=O)Nc1nnc(N(C)C2CCCCC2)s1,.,.,.,-1%
COc1ccc(C(=O)N2CCC(N3CCN(c4ccccc4)CC3)CC2)cc1OC,25%,37%,-18%,-13%
Cc1nnc(SCC(=O)NCc2ccc3c(c2)OCO3)[nH]c1=O,-5%,0.26µM*,37%,-2%
CNc1ccc(/C=C/C(=O)c2ccc(C)cc2)cc1[N+](=O)[O-],14%,12µM*,9%,-19%
O=C(N/N=C\c1ccc([N+](=O)[O-])o1)c1ccc(O)cc1,.,-102%[12.8 µM],2.3µM*,.
Cc1ccnc(NC(=O)C2CCN(S(=O)(=O)c3ccc(C)c(C)c3)CC2)c1,2%,-57%,34%,-4%
CC1Cc2ccccc2N1C(=O)c1ccnc(C(C)(C)C)c1 (stereo not drawn),7%,30%,12µM*,-1%
CCn1c(SCc2ccccc2)nnc1C1CCN(S(=O)(=O)c2ccc(OC)cc2)CC1,2%,?,?,0%
COc1ccc(C(=O)NNC(=O)C23CC4CC(CC(C4)C2)C3)cc1OC,-5%,-14%,?,2%
CCOc1ccc(NC(=O)CSC2=Nc3ccccc3C3=NC(CC(=O)NCc4ccc5c(c4)OCO5)C(=O)N23)cc1 (stereo not drawn),.,.,.,1%
O=C1NC(=Nc2ccc(F)cc2)SC1Cc1ccc(F)cc1 (stereo not drawn),1%,8.3µM*,9.3µM*,3%
O=C1CC(N(CCc2ccccc2)C(=S)Nc2ccccc2)C(=O)N1c1ccccc1 (stereo not drawn),1%,3.3µM*,?,1%
SMILES,SARS PLpro yeast,Pf growth 96h,Pf growth 48h,Sm TGR block
CC(C)c1ccc(CN2CCSCC2)cc1,0%,0%,21%,12%
COc1cccc(OC)c1NC(=O)Cn1nc(-c2ccc3c(c2)OCCO3)ccc1=O,-1%,46%,-11%,0%
O=C(c1cc(-c2ccc(F)cc2)nc2ccccc12)N1CCN(C2CCS(=O)(=O)C2)CC1 (stereo not drawn),2%,?,-8%,-13%
CCN(Cc1cccs1)C(=O)CN1C(=O)NC(c2ccccc2)(c2ccccc2)C1=O,-2%,13µM*,?,-7%
Oc1[nH]c2ccccc2c1N=NC(=S)N1CCOCC1,-5%,0.59µM*,0.59µM*,-19%
Cc1cn(-c2cc(C(=O)Nc3ccc(C)c(NC(=O)C(=O)c4c[nH]c5ccccc45)c3)cc(C(F)(F)F)c2)cn1,1%,?,1µM*,-2%
CSCCC(NC(=O)COc1ccccc1)C(=O)N1CCN(c2ccccc2Cl)CC1 (stereo not drawn),-12%,?,?,1%
CCOC(=O)c1ccc(N2CCN(C(=O)c3ccccc3)CC2)c(NC(=O)c2ccco2)c1,0%,-18%,?,4%
O=S(=O)(Nc1ccc2c(c1)OCCO2)c1c(F)cccc1F,1%,9%,10%,-18%
CCCCCC(=O)N(O)C1CC(=O)N(c2ccccc2)C1=O (stereo not drawn),-16%,?,10µM*,?
COC(=O)C1=C(C)NC(C)=C(C(=O)OCC2CCCO2)C1c1cccc(Br)c1 (stereo not drawn),0%,?,9.3µM*,5%
CC[n+]1c(/C=C/c2cc([N+](=O)[O-])ccc2O)ccc2ccccc21,-5%,95%,?,0%
Fc1ccc(-n2c(Cc3ccccc3)nnc2SCc2nc(-c3cccs3)no2)cc1,-18%,-27%,10µM*,1%
CC(C)C(=O)Nc1cccc(C(=O)Nc2nnc(C(F)(F)F)s2)c1,.,.,.,3%
CN(C1CCCCC1)S(=O)(=O)c1ccc2c(c1)c(=O)c(C(=O)NCCc1ccccc1)cn2C,.,.,.,1%
CC1CCCN(C(=O)c2ccc3ncsc3c2)C1 (stereo not drawn),3%,44%,-9%,-4%
O=S(=O)(c1ccc2c(c1)OCCO2)N1CCN(S(=O)(=O)c2ccc3c(c2)OCCO3)CC1,1%,?,?,0%
O=C(Nc1ccc(F)cc1)N1CCN(CCc2ccccc2)CC1,-2%,28%,?,-4%
Cc1ccc(C)c(S(=O)(=O)N2CCN(C(=O)C3CCN(c4ncnc5sc(C)c(C)c45)CC3)CC2)c1,0%,?,5.2µM*,-2%
Cc1ccc(Cl)cc1N1CCN(C(=O)c2ccc(NC(=O)c3nsc4ccccc34)cc2)CC1,.,.,.,0%
Cc1ccc(O)c(C(CC(=O)NC(C)C)c2ccccc2)c1 (stereo not drawn),0%,13µM*,-19%,.
O=C(c1ccco1)N1CCN(CC(=O)N2c3ccccc3CCc3ccccc32)CC1,1%,10µM*,?,-23%
COc1ccc(C(=O)Nc2ccc(Cn3ccnc3)cc2)cc1OC,1%,10µM*,34%,9%
CC(C)CC1Nc2ncnc(N3CCN(c4ccccn4)CC3)c2N(Cc2ccc(Br)cc2)C1=O (stereo not drawn),3%,8.3µM*,7.4µM*,-15%
O=[N+]([O-])c1cc(C=Nc2ccc3ccccc3c2)ccc1Br,2%,35%,?,45µM*
SMILES,SARS PLpro yeast,Pf growth 96h,Pf growth 48h,Sm TGR block
CN(CC(=O)Nc1ccc(F)c(F)c1)S(=O)(=O)c1cccc2cccnc12,2%,13µM*,2%,-26%
OCCN1CCN(c2nc(N3CCCCC3)nc(N3CCCCC3)n2)CC1,-2%,60%,10µM*,5%
CCC(C)NC(=O)c1cc(OC)c(OC)c(OC)c1 (stereo not drawn),-2%,2.3µM*,-1%,-27%
COc1cccc(NC(=O)/C(C#N)=C/c2c(C)n(Cc3ccccc3)c3ccccc23)c1,.,.,.,4%
CCCCNS(=O)(=O)c1ccc2nc(-c3cccnc3)cc(C(=O)NCC(OC)OC)c2c1,0%,4%,3%,-2%
COc1cc2c(cc1OC)C1OC(c3ccsc3)(C2)Oc2cc(C)oc(=O)c21 (stereo not drawn),3%[6.58 µM],1.7µM*,?,?
Cc1cc(NC(=O)c2c(F)cccc2F)n(-c2nc3ccccc3[nH]2)n1,5%,-94%,7.4µM*,9%
CCc1noc(C)c1C(=O)Nc1cc(S(=O)(=O)N(CC)CC)ccc1N1CCCC1,-1%,4%,-7%,-1%
CCOC(=O)c1sc(NC(=O)CSc2ncccn2)nc1C,7%,13µM*,50%,1%
